Most compounds without a hit are left out; they make up all but 2.5% or so of the library.
AF4-AF9 inh – inhibitors of AF4 peptide binding to AF9, primary screen, biochemical, AlphaScreen, biotin-AF4 peptide, FLAG-AF9, single point; Protein AF-9 (Homo sapiens), P42568; 350,000 tested, 0.47% active; inhibition, % at 10 µM;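 active = every replicate reaching a set inhibition limit, whatever the replicate mean, cut at about 25% in these data; inconclusive = mean inhibition reaches that limit but some replicates miss it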
RAD52 anneal inh – RAD52 DNA annealing inhibitors, primary screen, biochemical, FRET, single point, set 2. DNA repair protein RAD52 homolog (Homo sapiens), P43351. recombinant RAD52 DNA annealing, FRET fluorescence. inhibition, % at 18.7 µM. 360,000 tested, 0.46% active. AID 651710, 2012;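 active = every replicate showing at least 50% inhibition; inconclusive = mean inhibition at least 50% but not in every replicate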
Target sequence (P43351 whole entry, looked up): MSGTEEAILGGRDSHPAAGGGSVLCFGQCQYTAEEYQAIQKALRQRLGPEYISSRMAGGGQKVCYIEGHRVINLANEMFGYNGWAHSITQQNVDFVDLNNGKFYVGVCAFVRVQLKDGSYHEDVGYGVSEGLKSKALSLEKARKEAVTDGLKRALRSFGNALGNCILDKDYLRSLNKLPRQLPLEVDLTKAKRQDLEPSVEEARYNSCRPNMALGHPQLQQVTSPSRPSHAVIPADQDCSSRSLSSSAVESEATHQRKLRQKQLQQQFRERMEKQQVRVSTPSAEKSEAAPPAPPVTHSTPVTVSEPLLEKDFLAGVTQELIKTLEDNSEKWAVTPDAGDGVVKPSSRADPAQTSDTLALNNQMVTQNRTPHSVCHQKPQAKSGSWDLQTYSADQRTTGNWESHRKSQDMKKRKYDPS
Ecoli rRNA inh – reduced GFP signal of wild-type E. coli, primary screen, bacterial rRNA inhibitor project, GFP/RFP fluorescence, OD600, single point | E. coli WT GFP vs humanized-ribosome RFP mutants, 24 h; hits give low values; DMSO median 0, no signal -100 | GFP signal change (wild-type ribosome), % (test concentration not listed) | 350,000 tested, 1.6% active | AID 720706, 2013;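 active = significant combined selectivity score with lowered wild-type GFP, culture density cut under 30%, mutant RFP and density less affected; inactive = any of these conditions unmet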
NSD2 inh – NSD2 histone methyltransferase inhibitors, primary screen, biochemical, AlphaScreen, single concentration, set 2; NSD2 peptide methylation, 120 min; inhibition, % at 12.5 µM; 310,000 tested, 0.54% active; AID 743445, 2014; in the data active = inhibition above about 50%
Casp6 inh – human caspase-6 inhibitors, primary screen, biochemical, VEID-R110 fluorescence, single point, set 2; P55212; purified caspase-6, Z-VEID-R110 cleavage fluorescence; inhibition, % at 12.5 µM; 350,000 tested, 0.53% active;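 active = mean inhibition across replicates at least about 35%, with every replicate also reaching that limit, limit read from the data; inconclusive = only one of the two criteria met; inactive = neither criterion met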
Hits are given with their value; - = inactive; ? = inconclusive; . = no result given; ! = not active in a repeat.

SMILES	AF4-AF9 inh	RAD52 anneal inh	Ecoli rRNA inh	NSD2 inh	Casp6 inh
C/C=C/c1ccc2c(c1)[C@H]1[C@H](CCN1C(=O)c1ccc(F)cc1)[C@H](CO)N2	-	-	-	.	-
O=C(Nc1ccc(NC(=O)C2CC2)cc1)c1cccs1	-	-	-	-	59
Cc1cc(C)c2c(c1)OC(=O)CC2c1ccc2c(c1)OCO2 (centres undefined)	-	-	-	.	-
O=C(/C=C/c1ccc(O)cc1)c1ccc(NC2=C(N3CCCCC3)C(=O)c3ccccc3C2=O)cc1	-	-	-37.0	-	-
C[C@@H]1CN([C@H](C)CO)C(=O)c2cccc(NC(=O)Nc3ccccc3)c2O[C@@H]1CN(C)C(=O)Nc1ccc(F)cc1	-	-	-	.	-
CCC(=O)N1C[C@H](O)COC[C@@H]2O[C@@H](CC(=O)NCC3CCCCC3)CC[C@H]21	-	-	-	.	-
C[C@H](CO)N1C[C@H](C)[C@H](CN(C)C(=O)Nc2ccccc2)Oc2ccc(NS(=O)(=O)c3ccc(F)cc3)cc2C1=O	-	-	-	.	-
COc1cccc(C(NC(=O)C2CCN(CCCOc3ccccc3)CC2)c2ccccn2)c1 (centres undefined)	-	-	-	-	38
COc1ccc2c3c(n(C)c2c1)[C@H](CO)N(C(=O)Cc1ccccn1)CC31CN(CC2CCCCC2)C1	26	-	-	.	-
C[C@@H]1CCCCO[C@H](CN(C)Cc2ccccc2)[C@@H](C)CN([C@@H](C)CO)C(=O)c2cc(NC(=O)Nc3ccc4c(c3)OCO4)ccc2O1	37	-	-	.	-
C[C@@H]1CN([C@@H](C)CO)C(=O)c2cc(C#C[C@@H](C)O)cnc2O[C@H]1CN(C)Cc1ccccn1	-	-	-	.	-
O=S(=O)(c1ccccc1)N1C[C@@H]2N[C@H](C1)C2c1ccc(-c2ccccc2)cc1 (some centres undefined)	-	73!	-	.	-
COc1ccc2oc(C)c(C(=O)c3ccccc3)c2c1	-	-	-30	-	-
C[C@@H]1CN([C@@H](C)CO)C(=O)c2ccccc2-c2ccccc2CO[C@H]1CN(C)CC1CC1	-	-	-	.	-
COc1ccccc1Cn1c(=S)[nH]c2ccc(Br)cc2c1=O	-	-	-	-	-
CCC(=O)Nc1ccc2c(c1)OC[C@H](C)N(CCc1ccccc1)C[C@H](C)[C@H](OC)CN(C)C2=O	.	.	-	.	.
Cc1noc(C)c1NC(=O)N(C)C[C@@H]1Oc2cc(C#CCC3CCCC3)ccc2S(=O)(=O)N([C@H](C)CO)C[C@@H]1C	-	99	-	.	-
CNC[C@H]1Oc2ccc(NS(=O)(=O)c3ccc(C)cc3)cc2C(=O)N([C@H](C)CO)C[C@@H]1C	-	-	-	.	-
CCCN(C)C[C@@H]1Oc2ncc(-c3cccc(C#N)c3)cc2C(=O)N([C@@H](C)CO)C[C@H]1C	-	-	.	.	-
COC(=O)c1ccccc1OCCOCCOc1cccc2ccc(C)nc12	-	-	-28	-	-
COc1cccc(CN2CC3(C2)CN(C(=O)C2CC2)[C@@H](CO)c2c3c3ccc(OC)cc3n2C)c1	26	.	-	.	.
O=C1C2=C(c3ccccc31)[N+](=O)[C@@H]1CCCC[C@@H]1N2[O-]	-	-	-	-	63
CSc1ccccc1NC(=S)N/N=C/c1cccn1Cc1ccc(F)cc1	-	-	-21.0	.	-
COc1ccc(/C=C/C(=O)Nc2ccc(-c3nnc4n3CCCCC4)cc2)c(OC)c1	-	-	-20	-	-
C[C@H](CO)N1C[C@H](C)[C@@H](CN(C)C(=O)C2CCCCC2)Oc2cc(Br)ccc2S1(=O)=O	.	.	-	.	.
SMILES	AF4-AF9 inh	RAD52 anneal inh	Ecoli rRNA inh	NSD2 inh	Casp6 inh
COc1ccc(Oc2ccc(C(F)(F)F)cc2NC(=O)c2ccc(F)cc2)cc1	-	-	-	-	-
COc1cccc(S(=O)(=O)N[C@H]2C=C[C@@H](CC(=O)NCc3ccncc3)O[C@H]2CO)c1	-	-	-	.	-
C=CCn1c(-c2cc(-c3ccc(C)cc3)nc3ccccc23)n[nH]c1=S	-	-	-29	-	-
C#CCOCCOCCOCCNc1nc(N2CCOCC2)nc(N2CCN(C(=O)[C@H](CCCCN)n3cc(CN)nn3)CC2)n1	32.1	-	-	.	-
CCC(=O)N(C)C[C@@H]1Oc2ncc(C#CCC(C)C)cc2C(=O)N([C@H](C)CO)C[C@@H]1C	-	-	-	.	-
CN1[C@@H]2Cn3c(ccc(C4=CCCCC4)c3=O)[C@H]1[C@@H](C(=O)NCc1cc(F)cc(F)c1)[C@@H]2CO	-	-	-	.	-
C[C@@H]1CN([C@@H](C)CO)C(=O)c2cccc(NC(=O)Nc3ccc4c(c3)OCO4)c2O[C@H]1CN(C)CC1CCCCC1	-	-	-	.	-
COc1cccc2c(SCC(=O)N/N=C/c3ccccc3)cc(C)nc12	-	-	-	-	-
CN(CCc1ccccc1)C(=O)c1ccc(NC(=O)Cc2ccc(NC(=O)C3CCCN(C(=O)C4CCCCC4)C3)cc2)cc1 (centres undefined)	-	-	-	.	-
CC(C)NC(=O)N[C@H]1C[C@@H]2O[C@@H](CO)CC[C@@H]2O[C@@H]1CCc1ccc(-c2ccccc2F)cc1	33	-	.	.	-
C[C@@H](NC(=O)C[C@@H]1CC[C@@H](NS(=O)(=O)c2cccc(F)c2)[C@@H](CO)O1)c1ccccc1	-	-	-	.	-
Oc1cccc(/C=N/N(Cc2ccccc2)c2ccccc2)c1	-	-	-42	-	-
Cc1ccc(NC(=O)COc2cccc(/C=C3\SC(=S)N(CCC(=O)O)C3=O)c2)cc1Cl	-	-	-	-	42
O=C1NC(=O)/C(=C/c2cccc3ccccc23)S1	-	-	-	-	-
COc1ccccc1CC(=O)NCCc1ccccc1	-	-	-	-	-
COC(=O)C[C@@H]1C[C@H]2c3cc(NC(=O)Nc4ccc(C(F)(F)F)cc4)ccc3O[C@H]2[C@@H](CO)O1	-	-	-	.	-
CC(=O)Nc1ccc2c(c1)Cc1cc(N3C(=O)C=CC3=O)ccc1-2	-	-	-28	-	-
Cc1ccc(S(=O)(=O)N(Cc2cccnc2)Cc2cc3ccccc3[nH]c2=O)cc1	29.2	-	-	-	-
O=C(COC(=O)/C=C/c1ccco1)Nc1ncc(Cl)cc1Cl	-	-	-	-	44
CN(c1ccccc1)S(=O)(=O)c1cccc(C(=O)OCC(=O)Nc2ccc(C(N)=O)cc2)c1	-	-	.	-	40.0
CCCOc1ccc(/C(O)=C2/C(=O)C(=O)N(CCCn3ccnc3)C2c2ccc(C)o2)cc1 (centres undefined)	-	-	-18	-	-
CO[C@H]1O[C@H](CO)[C@@H](OC(=O)Nc2cccc(F)c2)[C@H](OC(=O)Nc2ccccc2)[C@@H]1OC(=O)Nc1ccccc1	-	-	.	.	-
COc1cc(/C=C/C(=O)c2ccccc2O)cc(OC)c1OC	-	-	-17	.	-
O=C(NC1CCC1)[C@@H]1[C@@H](CO)[C@@H]2Cn3c(ccc(-c4ccccc4)c3=O)[C@@H]2N1CC1CC1	-	-	-	.	-
